TDP1 cell CPT – DT40-hTDP1 cell growth loss with CPT. chicken DT40 Tdp1-/-;hTDP1 cells + 20 nM CPT, ATP luminescence, 48 h. Potency, µM (titrated, usually from 46.2 µM), usual class: inhibitors. 12% of 420,000 active. AID 686979; note: nearly all actives have a fitted effect of over 55% in size
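Chicken DT40 Tdp1-/- cells stably complemented with human TDP1 were seeded at 400 cells/well in medium containing 20 nM camptothecin, exposed to pin-transferred compounds, and grown at 37 °C for at least 48 hr. Viability was read as ATP luminescence.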
HT1080 IDH1KD tx – HT-1080 IDH1 knockdown cell toxicity (counter line). HT-1080 IDH1 knockdown viability, ATP luminescence, 48 h. Potency, µM (top dose mostly 46.1 µM), actives largely listed as cytotoxic. AID 686971. 2% of 360,000 active
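Assay cells: HT-1080 with IDH1 knockdown, 750 per well, RPMI/5% FBS. Exposure: 48 h at 37 °C following 2 h pre-incubation. Read: CellTiter-Glo luminescence; fitted concentration-response, curve class assigned.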
KB-3-1 cytotox – KB-3-1 parental cell cytotoxicity | KB-3-1 viability, CellTiter-Glo ATP luminescence, 72 h | Potency, µM (doses to about 46.1 µM), hits mostly cytotoxic | 1.4% of 400,000 active; note: nearly all actives have a fitted effect of over 60% in size
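KB-3-1 parental drug-naive adenocarcinoma cells in DMEM/10% FBS, incubated 72 h at 37 C with pin-transferred compounds across a concentration series. Viability by CellTiter-Glo luminescence; concentration-response curves fitted after normalization.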
HT1080NT lethal – kills 2HG-producing HT-1080-NT fibrosarcoma cells; HT-1080-NT fibrosarcoma viability, CellTiter-Glo ATP luminescence, 48 h; Potency, µM (top dose mostly 46.1 µM), hits mostly cytotoxic; 1.6% of 360,000 active;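 note: NT is the 2HG producing partner of a matched IDH1 knockdown line; nearly all actives have a fitted effect of over 55% in size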
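A 48-hour cytotoxicity screen used HT-1080-NT cells plated 2 hours before compound delivery. ATP-based CellTiter-Glo luminescence measured viability, normalized to DMSO and no-cell controls.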
TDP1 cell noCPT – qHTS for Inhibitors of human tyrosyl-DNA phosphodiesterase 1 (TDP1): qHTS in cells in absence of CPT; DT40 Tdp1-/- hTDP1 cells, no CPT, ATP luminescence, 48 h; Potency, µM (titrated, usually from 46.2 µM), hits mostly inhibitors; 15% of 420,000 active; note: nearly all actives have a fitted effect of over 55% in size
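Compound effects on proliferation are scored in DT40 Tdp1-/-;hTDP1 cells in the absence of CPT. ATP levels (CellTiter-Glo luminescence) are recorded after a ≥48 hr, 37 °C incubation.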
KB-V1 cytotox – KB-V1 MDR subline cytotoxicity | KB-V1 MDR cells viability, CellTiter-Glo, 72 h | Potency, µM (doses to about 46.1 µM), usual class: cytotoxic | 3.4% of 400,000 active | AID 1347076; note: nearly all actives have a fitted effect of over 60% in size
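Following 72 h at 37 degrees C with compound, KB-V1 cell viability was read by CellTiter-Glo luminescence, medium being phenol-red-free DMEM plus 10% FBS; concentration-response parameters came from normalized, curve-fitted qHTS data.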
Each line names hits and unclear results; the compound was inactive in the other large screens. Compounds with a hit are over-represented: about 19% of the library has one in this group of screens. Calls come from the whole dose curve; as a rule, active = well fitted curve in the direction sought with a large enough effect; inconclusive = small, poorly fitted or top-dose-only effect, or another doubt; inactive = no such curve, though single readings can be large; an effect the other way counts as inactive or inconclusive.

CC(C)(C)OC(=O)N1CCC(C(=O)Nc2ccc(C(=O)NCc3ccccc3)cc2)CC1	TDP1 cell CPT 16.4µM, TDP1 cell noCPT 14.6µM
O=c1[nH]c2cc(Cl)c(Br)cc2o1	HT1080 IDH1KD tx inconclusive, KB-V1 cytotox inconclusive
O=C(C1CCN(S(=O)(=O)N2CCOCC2)CC1)N1CCN(Cc2ccccc2)CC1	none
CC1Cc2ccccc2N1C(=S)NC(=O)c1ccc(Cl)cc1Cl (stereo unspecified)	TDP1 cell CPT inconclusive, TDP1 cell noCPT 10.3µM, KB-V1 cytotox 16.4µM
CCN(CC)S(=O)(=O)c1ccc2c(c1)N(CC(=O)N1CCN(c3cccc(C(F)(F)F)c3)CC1)C(=O)CO2	TDP1 cell CPT inconclusive, TDP1 cell noCPT 21µM (no result: HT1080 IDH1KD tx, HT1080NT lethal)
Cc1ccc(/C=C/c2nc3ccccc3c(=O)[nH]2)cc1	TDP1 cell CPT inconclusive, TDP1 cell noCPT inconclusive
Cc1ccc(S(=O)(=O)N2CCC(C(=O)Nc3ccc(C(C)C)cc3)CC2)cc1	TDP1 cell CPT 23µM, KB-3-1 cytotox inconclusive, TDP1 cell noCPT 15µM
CC(=O)OC[C@H]1O[C@@H](Sc2cccc3cccnc23)[C@H](OC(C)=O)[C@@H](OC(C)=O)[C@H]1OC(C)=O	TDP1 cell CPT 18µM
CCCC(=O)OC1=C(C(C)=O)N(Cc2ccccc2)S(=O)(=O)c2ccccc21	TDP1 cell CPT inconclusive, TDP1 cell noCPT inconclusive, KB-V1 cytotox inconclusive (no result: HT1080 IDH1KD tx, HT1080NT lethal)
CN(C)/C=C(\C#N)C(=O)N/N=C(\CC(=O)C(F)(F)F)c1ccco1	none
COc1cc(O)c(C=NN2C(=O)CSC2=S)c(OC)c1	TDP1 cell CPT 20.6µM, TDP1 cell noCPT 23.1µM
COc1ccc(C(C)(NC(C)=O)c2nc(-c3cccc(C(F)(F)F)c3)cs2)cc1 (stereo unspecified)	TDP1 cell CPT inconclusive, HT1080 IDH1KD tx inconclusive, HT1080NT lethal inconclusive, TDP1 cell noCPT inconclusive
COc1cc(-c2nc(Cn3nnc(C(=O)Nc4ccccc4C)c3C)c(C)o2)cc(OC)c1OC	TDP1 cell noCPT inconclusive (no result: HT1080 IDH1KD tx, HT1080NT lethal)
CN1CCN(c2sc(S(C)(=O)=O)nc2S(=O)(=O)c2ccc(Cl)cc2)CC1	KB-3-1 cytotox inconclusive, KB-V1 cytotox inconclusive
CC/C(O)=C1\C(=O)CCCC1=NCCc1c(C)[nH]c2ccc(C)cc12	TDP1 cell CPT inconclusive, TDP1 cell noCPT inconclusive
OCCN(Cc1ccccc1)CC(O)COc1ccc(-c2ccccc2)cc1 (stereo unspecified)	TDP1 cell CPT 29µM, HT1080 IDH1KD tx inconclusive, KB-3-1 cytotox inconclusive, HT1080NT lethal inconclusive, TDP1 cell noCPT inconclusive, KB-V1 cytotox inconclusive
CC(C)Cn1cc(NC(=O)NCc2cccc(Cl)c2)c2ccccc2c1=O	TDP1 cell CPT 26µM, TDP1 cell noCPT inconclusive (no result: HT1080 IDH1KD tx, HT1080NT lethal)
CCOC(=O)C1=CCN(S(=O)(=O)c2ccc(Br)cc2)C1c1ccc(C)cc1 (stereo unspecified)	TDP1 cell CPT inconclusive, HT1080 IDH1KD tx inconclusive, TDP1 cell noCPT 25.9µM, KB-V1 cytotox inconclusive
COc1ccc(OCCN2CCC(C(=O)NC(c3ccccc3)c3ccc4ccccc4n3)CC2)cc1 (stereo unspecified)	TDP1 cell CPT inconclusive, HT1080 IDH1KD tx inconclusive, KB-3-1 cytotox inconclusive, HT1080NT lethal inconclusive, TDP1 cell noCPT inconclusive
COc1ccc2nc(SCC(=O)NCc3ccccc3)[nH]c2c1	none
CNC(=O)c1nnsc1S(=O)c1ccc(Cl)cc1 (stereo unspecified)	TDP1 cell CPT 0.411µM, HT1080 IDH1KD tx 23.1µM, KB-3-1 cytotox inconclusive, HT1080NT lethal 14.6µM, TDP1 cell noCPT 0.651µM
Cc1nc2ccccn2c(=O)c1NC(=O)c1ccc(F)c(F)c1	none (no result: HT1080 IDH1KD tx, KB-3-1 cytotox, HT1080NT lethal, KB-V1 cytotox)
COc1ccc2ccc(C(C)(C(C)=O)C(=O)OC(C)C)cc2c1 (stereo unspecified)	TDP1 cell CPT inconclusive, TDP1 cell noCPT inconclusive
N#CC1=C(N)Oc2c(ccc3ccccc23)C1c1cccs1 (stereo unspecified)	TDP1 cell CPT 0.562µM, HT1080 IDH1KD tx 1.26µM, KB-3-1 cytotox 0.891µM, HT1080NT lethal 2µM, TDP1 cell noCPT 0.631µM, KB-V1 cytotox 5.01µM
O=C(COC(=O)c1c[nH]c2ccccc12)NC1CCCC1	none

From PubChem BioAssay
